Results reported in PubChem BioAssay AID1471 (National Center for Advancing Translational Sciences (NCATS), 2008).
The campaign covered roughly 230,000 compounds. About 310 (0.13%) were called active. Roughly 2% stayed inconclusive and do not appear here. For the sample, actives were picked, then their nearest neighbours and some compounds at random. A number with no mark means an inactive call. The call rests on the fitted dose curve; in most records, active means well fitted activation curve with a large enough effect; inconclusive means small, poorly fitted or top-dose-only effect; inactive means no such curve, though single readings can be large or run the other way.

experiment: qHTS Multiplex Assay to Identify Dual Action Probes in a Cell Model of Huntington: Cytoprotection (ATP); conditions: PC12 HTT-Q103 induced, ATP luminescence, 40 h; series mostly up to 56.4 µM; cytoprotection (ATP increase): at the top concentration; further: nearly all actives have a fitted effect of over 45% in size;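 on cytoprotection (ATP increase): toxic huntingtin expression switched on by the ecdysone agonist tebufenozide; % of control where 0% means no effect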
Text: NIH Chemical Genomics Center [NCGC]
NIH Molecular Libraries Probe Production centers Network [MLPCN]
Assay Submitter (PI): Wei Zheng
Huntington's disease is a neurodegenerative disorder caused by a trinucleotide repeat expansion in Exon 1 of the Huntingtin gene. The CAG trinucleotide encodes glutamine and polyglutamine expansions cause cell death in selective areas of the brain. Huntington polyglutamine repeats have the tendency to form aggregates which are observable in later stages of the disease. The exact nature of the aggregates, whether toxic, protective, or insignificant, is unclear.
A stable PC12 cell line containing a gene fusion of Exon 1 of the Huntingtin gene linked to GFP under the control of the inducible ecdysone promoter were used as the cell-based model of Huntington Disease for high throughput screening. Exon 1 of the Huntingtin gene contained an expansion of 103 polyglutamines (Q103) which, when expressed, caused cell death and distinct, bright GFP aggregates. The amount of cell death and the size and intensity of GFP aggregates increased over time and induction level. The cell death were quantified with a measurement of ATP content in the cells. A maximal 40-50% of cell death was observed when the Huntington gene was induced in this cell line.
We optimized this assay in a homogeneous 1536 well format. A quantitative high throughput screen (qHTS) was conducted on the PC12 cells which were induced to express the toxic fusion construct. Small molecules which prevented cell death were identified by using a luminescent ATP quantification method (Perkin Elmer's ATPlite).
PC12 cells stably containing a construct with an ecdysone inducible promoter expressing GFP fused to the exon 1 of HTTQ103 (Huntington protein which containing a 103 ployglutamine expansion) were used.
NCGC Assay Protocol Summary:
Sequence, Parameter, Description
1, Reagent, 5 uL 1500 cells/well 1536 TC treated White clear bottom plate
2, Compound, 23 nL Tebufenozide inducer (100 nM final) to all columns
3, Compound, 23 nL 40 uM to 0.5 nM Libraries
5, Reagent, 5 ul ATPLite cell death assay reagent
6, Detector, 4 sec integration with a Viewlux Luminescent
Media consisted of phenol red free DMEM + 5% equine serum (Hyclone # SH30072.03 ), 5% supplemented Bovine Calf Serum (Hyclone # SH30074.03 ), 1x pen/strep, no G418
Control columns: 1 = DMSO, 2= 2 uM teb dilns (1:1), 4 = 100 nM Teb inducer. Sample columns received 100 nM Teb.

SMILES	cytoprotection (ATP increase)	Potency
C[C@H](NC(=O)c1nc[nH]c1C(=O)N[C@@H](C)C(=O)OC(C)(C)C)C(=O)OC(C)(C)C	22% [at 10 µM]	
Cc1c(N=Nc2ccc(N(C)C)cc2)c(=O)n(-c2ccccc2)n1C	-1.47% [at 10 µM]	
C=C(C(C)=O)C(O)c1cccs1 (centres undefined)	-12.9%	
COC(=O)c1cc(C(=O)OCC(=O)Nc2cc(C)on2)cc([N+](=O)[O-])c1	-6.88% [at 10 µM]	
NC(=O)c1sc(-c2ccsc2)cc1N	-22.8%	
CC(C)(Oc1ccc(C2CC2(Cl)Cl)cc1)C(=O)O (centres undefined)	30.1%	
Cc1cc2oc(=O)cc(-c3ccccc3)c2c(C)c1/C=C/c1ccc(F)cc1	7.14%	
CN(C)c1nc(N)nc(Cn2nnc(-c3ccc(C(F)(F)F)cc3)n2)n1	-14.2%	
CCNC(=O)COC(=O)/C=C/c1c(C)nn(Cc2cccc(OC)c2)c1Cl	-27%	
CC(N)(C(=O)O)c1ccc(-c2nn[nH]n2)cc1 (centres undefined)	-10.3%	
O=C(Nc1cccc(C(F)(F)F)c1)c1cc(Br)cc(Br)c1O	-60.4%	
COc1cc2c(cc1OC)CC(=O)N(CCCN(C)C[C@H]1Cc3cc(OC)c(OC)cc31)CC2	32.3%	
CC(Nc1oc(-c2ccccc2)nc1-c1ccccc1)c1ccccc1 (centres undefined)	-70.1%	
O=C1c2ccccc2NC(c2ccc(-c3cccc(Cl)c3)o2)N1O (centres undefined)	-70.6% [at 10 µM]	
Cc1ccc(-c2ncc(Cl)cc2-c2ccc(S(C)(=O)=O)cc2)cn1	-6.4%	
COC(=O)C1=C(C(=O)OC)[C@@H]2N(C)c3ccccc3[C@@]23C[C@@H](C(=O)OC)N(C(=O)c2ccco2)C3=N1	-6.19% [at 10 µM]	
Nc1ccc(N=Nc2ccccc2Cl)c(N)n1	7.07% [at 10 µM]	
COc1cccc([C@@H]2Oc3ccc(Br)cc3C(=O)[C@H]2OC(=O)NCc2ccc3c(c2)OCO3)c1	-21.2%	
S=C(NCCCc1cnc[nH]1)NCCCN(Cc1ccc(Cl)c(Cl)c1)c1ccc(Br)cn1	-350%	
CC(C)(C)OC(=O)NCCCCC1=CC2=CC(=O)C(C)(OC(=O)c3cccs3)C(=O)C2=CO1 (centres undefined)	-20.7%	
CC1(OC(=O)c2ccc(Cl)nc2)C(=O)Cc2cc(-c3ccsc3)ncc2C1=O (centres undefined)	-9.48% [at 10 µM]	
COC(=O)C1=C(C(=O)OC)[C@@H]2N(C)c3ccccc3[C@@]23C[C@@H](C(=O)OC)N(S(=O)(=O)c2ccc(Br)cc2)C3=N1	7.44% [at 10 µM]	

SMILES	cytoprotection (ATP increase)	Potency
CC[C@H](C)[C@@H](NC(=O)O[C@@H]1C(=O)c2cc(OC)ccc2O[C@H]1c1cccc(OC)c1)C(=O)OC	-40.8%	
CC1=C2[C@@H](O)[C@H]([C@@H](C)C(=O)NCCC(C)C)CC[C@@]2(C)C=CC1=O	16%	
COc1cc(OC)c2c(c1)OC(=O)CC2c1cc(OC)c(OC)c(OC)c1 (centres undefined)	10.6%	
NCCC(=O)c1ccccc1N	-7.14%	
COC(=O)c1cc(NC(=O)CN2CCN(C(C)=O)CC2)cc(C(=O)OC)c1	-18.4%	
CCOC(=O)N1CCN(CC(=O)Nc2ccc(F)cc2)CC1	-4.62% [at 10 µM]	
CCN1C(=O)N[C@@H](c2ccccc2)[C@H](C(C)=O)[C@H]1C	-16.1% [at 10 µM]	
O=C(/C=C/c1cccc(F)c1)NC1CC1	25.8%	
C=CCC1CCC(=O)N2CCCC12 (centres undefined)	30.3% [at 96.6 µM]	
COc1cccc(-c2cc(=O)c3cc(NC(=O)c4ccc(C)cc4)ccc3[nH]2)c1	-326%	
COc1ccc2c(c1)O[C@@H](c1ccc3c(c1)OCO3)[C@H](OC(=O)NCCc1ccc(OC)c(OC)c1)C2=O	-180%	
CCOC(=O)c1c(NC(=O)CSc2nnc(CNc3ccc(C)cc3C)o2)sc(C)c1C	33% [at 10 µM]	
Cc1ccc(S(=O)(=O)N2CCC(=O)N([C@H](COCc3ccccc3)Cc3ccccc3)CC2)cc1	-2.62%	
CCCCC/C=C\C/C=C\CCCCCCCCCC(=O)NCC(=O)O	2.32%	
C=C1c2cccc(OC)c2O[C@H](C(=O)OCC)[C@@H]1CCCCCC	-42.4%	
CNC(=O)C1(C)C=CC2(CCCCC2)N1C(C)=O (centres undefined)	20.6%	
COc1ccc(N=Nc2ccc(O)c(P(=O)(c3ccccc3)c3ccccc3)c2)cc1	13.4% [at 10 µM]	
C[C@H]1Cc2c(COc3ccccc3)nc3c(c2CO1)CN(C(=O)NCc1ccco1)CC3	9.12% [at 10 µM]	
C=CCNC(=O)c1ccc2c3n(nc2c1)-c1ccc(C)cc1CO3	-15% [at 10 µM]	
COCCNc1nc2nonc2nc1N(C)Cc1ccc(C)cc1	-6.59% [at 10 µM]	
O=C(NCCSCc1ccccc1)c1ccc(Cl)c(S(=O)(=O)N2CCOCC2)c1		0.398 µM (active)
CC[C@@]12C=C(/C=C/c3ccccc3)[C@](CC)(C1)[C@H](c1ccccc1)CC2=O	-0.493%	
